Laboratory results published in the supplement of paper PMC11732987, “Enantioselective OTUD7B fragment discovery through chemoproteomics screening and high-throughput optimisation” (Communications Chemistry, 2025).

What was measured:
Test in all cases: log2 ratio of Biotin-Ahx-Ub-VS probe labelling (fragment/DMSO); higher = less target engagement (more negative = stronger competition), active = hit call of the paper (q ≤ 0.05, log2 ratio ≤ -1)
Conditions in all cases: compound concentration: 200 uM; treatment time: 3 h
[1] = molecular target: T1, USP42 (UniProt Q9H9J4)
T1 sequence (whole entry): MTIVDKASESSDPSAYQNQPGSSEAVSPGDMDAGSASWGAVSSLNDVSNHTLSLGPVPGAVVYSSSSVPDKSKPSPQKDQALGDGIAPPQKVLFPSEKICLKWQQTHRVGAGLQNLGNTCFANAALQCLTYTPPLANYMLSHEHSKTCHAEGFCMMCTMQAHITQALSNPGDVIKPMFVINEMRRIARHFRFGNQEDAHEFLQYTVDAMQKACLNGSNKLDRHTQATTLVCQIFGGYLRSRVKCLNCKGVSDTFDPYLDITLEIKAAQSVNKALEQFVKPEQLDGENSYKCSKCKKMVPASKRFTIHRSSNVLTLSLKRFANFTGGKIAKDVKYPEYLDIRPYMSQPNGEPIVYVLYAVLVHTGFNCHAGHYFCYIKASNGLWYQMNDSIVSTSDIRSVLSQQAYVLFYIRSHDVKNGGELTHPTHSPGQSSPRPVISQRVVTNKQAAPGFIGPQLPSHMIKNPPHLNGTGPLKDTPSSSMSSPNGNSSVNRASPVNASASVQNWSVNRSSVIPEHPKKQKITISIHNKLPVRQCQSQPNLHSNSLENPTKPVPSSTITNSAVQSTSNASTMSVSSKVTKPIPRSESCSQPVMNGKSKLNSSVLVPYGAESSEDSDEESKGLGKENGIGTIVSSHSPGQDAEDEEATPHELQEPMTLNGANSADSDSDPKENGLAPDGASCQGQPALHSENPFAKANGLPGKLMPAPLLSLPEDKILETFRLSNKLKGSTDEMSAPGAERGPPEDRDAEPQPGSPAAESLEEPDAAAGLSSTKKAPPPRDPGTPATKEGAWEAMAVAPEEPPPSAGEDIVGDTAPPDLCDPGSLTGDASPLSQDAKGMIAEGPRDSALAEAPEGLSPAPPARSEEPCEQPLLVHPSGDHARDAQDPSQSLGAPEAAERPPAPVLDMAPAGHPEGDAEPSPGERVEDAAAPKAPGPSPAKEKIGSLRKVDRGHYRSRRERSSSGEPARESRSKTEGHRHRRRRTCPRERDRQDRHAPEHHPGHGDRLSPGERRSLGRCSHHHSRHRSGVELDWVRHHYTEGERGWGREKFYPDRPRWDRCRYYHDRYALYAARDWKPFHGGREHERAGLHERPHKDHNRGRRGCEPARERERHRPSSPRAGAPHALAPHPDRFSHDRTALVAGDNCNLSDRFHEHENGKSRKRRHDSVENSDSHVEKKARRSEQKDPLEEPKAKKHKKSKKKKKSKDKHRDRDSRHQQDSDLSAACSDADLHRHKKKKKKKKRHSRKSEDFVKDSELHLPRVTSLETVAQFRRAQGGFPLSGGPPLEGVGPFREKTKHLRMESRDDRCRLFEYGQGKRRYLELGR
Outline: (§1)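 HEK293T lysate (495 µg per sample, in Tris/CHAPS/IGEPAL buffer with protease inhibitors) was treated in triplicate with fragment at 200 µM or with DMSO for 3 h. It was then treated with Biotin-Ahx-Ub-VS (0.5 µM final) for 1 h. Labelled DUBs were NeutrAvidin-enriched, digested with LysC and trypsin, and run by diaPASEF LC-MS/MS. Spectronaut label-free quantities were global-median-normalised. Values are average log2 ratios fragment/DMSO by unpaired t-test, using proteins with ≥2 unique peptides.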

[2] = molecular target: USP46 (UniProt P62068)
Outline: as §1

[3] = molecular target: T2, USP47 (UniProt Q96K76)
T2 sequence (whole entry): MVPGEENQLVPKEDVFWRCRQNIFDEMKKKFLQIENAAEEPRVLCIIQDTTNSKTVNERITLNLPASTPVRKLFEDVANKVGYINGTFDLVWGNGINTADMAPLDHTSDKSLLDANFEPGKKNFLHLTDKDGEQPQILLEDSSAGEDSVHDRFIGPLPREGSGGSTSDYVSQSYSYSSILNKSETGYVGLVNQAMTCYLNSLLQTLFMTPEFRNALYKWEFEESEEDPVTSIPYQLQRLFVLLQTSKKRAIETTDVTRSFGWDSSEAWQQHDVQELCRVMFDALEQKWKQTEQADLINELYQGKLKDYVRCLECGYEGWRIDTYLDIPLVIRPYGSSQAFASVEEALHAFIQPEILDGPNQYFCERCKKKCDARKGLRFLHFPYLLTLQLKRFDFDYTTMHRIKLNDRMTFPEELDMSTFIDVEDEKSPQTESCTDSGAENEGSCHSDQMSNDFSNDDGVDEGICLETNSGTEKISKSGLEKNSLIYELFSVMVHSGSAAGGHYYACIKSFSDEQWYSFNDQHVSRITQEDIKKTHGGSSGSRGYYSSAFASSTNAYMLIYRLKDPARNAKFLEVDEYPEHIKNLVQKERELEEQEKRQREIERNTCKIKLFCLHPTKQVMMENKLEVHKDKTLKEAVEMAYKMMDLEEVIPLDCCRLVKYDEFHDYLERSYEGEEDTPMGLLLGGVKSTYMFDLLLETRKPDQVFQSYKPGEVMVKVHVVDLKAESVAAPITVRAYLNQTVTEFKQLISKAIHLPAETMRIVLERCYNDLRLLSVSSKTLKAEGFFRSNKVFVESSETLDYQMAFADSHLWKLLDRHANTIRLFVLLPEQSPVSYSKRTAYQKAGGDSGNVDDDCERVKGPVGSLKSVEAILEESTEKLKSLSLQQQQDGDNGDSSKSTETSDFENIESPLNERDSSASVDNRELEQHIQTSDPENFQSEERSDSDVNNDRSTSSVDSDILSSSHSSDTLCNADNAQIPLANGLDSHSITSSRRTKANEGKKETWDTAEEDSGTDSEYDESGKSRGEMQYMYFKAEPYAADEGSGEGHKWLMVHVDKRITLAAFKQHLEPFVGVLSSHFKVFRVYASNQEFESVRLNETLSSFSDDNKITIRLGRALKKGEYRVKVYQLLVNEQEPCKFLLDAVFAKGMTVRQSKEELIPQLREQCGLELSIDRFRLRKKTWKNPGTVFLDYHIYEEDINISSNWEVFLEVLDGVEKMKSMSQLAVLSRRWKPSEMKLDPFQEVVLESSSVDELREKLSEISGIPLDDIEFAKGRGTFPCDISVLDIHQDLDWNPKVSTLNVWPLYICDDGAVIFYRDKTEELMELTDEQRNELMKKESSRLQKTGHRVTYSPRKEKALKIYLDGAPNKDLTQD
Outline: as §1

[4] = molecular target: T3, USP48 (UniProt Q86UV5)
T3 sequence (whole entry): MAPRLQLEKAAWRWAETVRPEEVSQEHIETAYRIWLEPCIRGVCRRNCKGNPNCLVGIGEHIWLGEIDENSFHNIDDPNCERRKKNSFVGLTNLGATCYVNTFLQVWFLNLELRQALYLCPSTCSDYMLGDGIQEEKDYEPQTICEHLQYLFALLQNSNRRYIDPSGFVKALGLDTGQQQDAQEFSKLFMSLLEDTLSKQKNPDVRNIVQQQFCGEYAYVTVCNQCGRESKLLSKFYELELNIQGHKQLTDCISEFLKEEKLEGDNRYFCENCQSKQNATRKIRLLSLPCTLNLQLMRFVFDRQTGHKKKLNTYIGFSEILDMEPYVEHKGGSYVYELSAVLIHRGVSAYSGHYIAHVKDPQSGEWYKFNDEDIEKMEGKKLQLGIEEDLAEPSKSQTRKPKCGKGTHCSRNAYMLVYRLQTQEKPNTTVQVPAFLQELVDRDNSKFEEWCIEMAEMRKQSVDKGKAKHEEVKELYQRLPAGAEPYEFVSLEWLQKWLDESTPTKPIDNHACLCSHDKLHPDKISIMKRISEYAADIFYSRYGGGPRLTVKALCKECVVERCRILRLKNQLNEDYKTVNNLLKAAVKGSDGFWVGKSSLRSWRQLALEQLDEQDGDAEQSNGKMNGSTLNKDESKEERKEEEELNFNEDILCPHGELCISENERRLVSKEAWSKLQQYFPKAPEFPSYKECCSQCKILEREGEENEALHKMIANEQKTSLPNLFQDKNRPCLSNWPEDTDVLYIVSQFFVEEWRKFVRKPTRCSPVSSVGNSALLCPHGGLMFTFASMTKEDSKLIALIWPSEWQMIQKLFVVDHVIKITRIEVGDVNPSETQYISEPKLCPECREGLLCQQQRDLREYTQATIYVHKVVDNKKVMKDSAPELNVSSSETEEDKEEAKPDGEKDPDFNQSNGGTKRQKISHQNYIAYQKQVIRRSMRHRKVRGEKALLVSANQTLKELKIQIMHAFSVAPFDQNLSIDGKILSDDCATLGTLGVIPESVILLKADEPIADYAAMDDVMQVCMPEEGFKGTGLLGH
Outline: as §1

[5] = molecular target: T4, USP5 (UniProt P45974)
T4 sequence (whole entry): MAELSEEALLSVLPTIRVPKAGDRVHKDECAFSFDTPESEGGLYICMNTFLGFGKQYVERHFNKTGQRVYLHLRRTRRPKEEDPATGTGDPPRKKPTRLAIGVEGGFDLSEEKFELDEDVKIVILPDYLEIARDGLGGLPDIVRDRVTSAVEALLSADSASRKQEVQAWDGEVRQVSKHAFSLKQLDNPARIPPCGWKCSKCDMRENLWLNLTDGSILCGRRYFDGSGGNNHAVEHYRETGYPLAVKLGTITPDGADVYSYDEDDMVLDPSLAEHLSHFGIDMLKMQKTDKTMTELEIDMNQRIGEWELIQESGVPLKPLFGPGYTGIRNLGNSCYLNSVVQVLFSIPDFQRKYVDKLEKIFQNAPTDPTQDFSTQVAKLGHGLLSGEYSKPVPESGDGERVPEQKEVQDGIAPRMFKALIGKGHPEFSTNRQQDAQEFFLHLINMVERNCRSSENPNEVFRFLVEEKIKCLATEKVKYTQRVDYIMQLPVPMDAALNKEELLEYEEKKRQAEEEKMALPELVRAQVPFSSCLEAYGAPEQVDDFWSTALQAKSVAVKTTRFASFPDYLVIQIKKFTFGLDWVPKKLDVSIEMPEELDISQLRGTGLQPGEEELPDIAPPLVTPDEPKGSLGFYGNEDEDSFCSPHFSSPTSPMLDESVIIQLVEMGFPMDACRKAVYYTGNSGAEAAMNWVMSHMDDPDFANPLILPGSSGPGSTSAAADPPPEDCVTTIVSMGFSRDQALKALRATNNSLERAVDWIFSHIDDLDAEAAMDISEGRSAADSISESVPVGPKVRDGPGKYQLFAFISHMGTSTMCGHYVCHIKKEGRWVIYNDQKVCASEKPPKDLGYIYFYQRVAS
Outline: as §1

[6] = molecular target: USP54 (UniProt Q70EL1)
Outline: as §1

[7] = molecular target: USP7 (UniProt Q93009)
Outline: as §1

[8] = molecular target: T5, USP8 (UniProt P40818)
T5 sequence (whole entry): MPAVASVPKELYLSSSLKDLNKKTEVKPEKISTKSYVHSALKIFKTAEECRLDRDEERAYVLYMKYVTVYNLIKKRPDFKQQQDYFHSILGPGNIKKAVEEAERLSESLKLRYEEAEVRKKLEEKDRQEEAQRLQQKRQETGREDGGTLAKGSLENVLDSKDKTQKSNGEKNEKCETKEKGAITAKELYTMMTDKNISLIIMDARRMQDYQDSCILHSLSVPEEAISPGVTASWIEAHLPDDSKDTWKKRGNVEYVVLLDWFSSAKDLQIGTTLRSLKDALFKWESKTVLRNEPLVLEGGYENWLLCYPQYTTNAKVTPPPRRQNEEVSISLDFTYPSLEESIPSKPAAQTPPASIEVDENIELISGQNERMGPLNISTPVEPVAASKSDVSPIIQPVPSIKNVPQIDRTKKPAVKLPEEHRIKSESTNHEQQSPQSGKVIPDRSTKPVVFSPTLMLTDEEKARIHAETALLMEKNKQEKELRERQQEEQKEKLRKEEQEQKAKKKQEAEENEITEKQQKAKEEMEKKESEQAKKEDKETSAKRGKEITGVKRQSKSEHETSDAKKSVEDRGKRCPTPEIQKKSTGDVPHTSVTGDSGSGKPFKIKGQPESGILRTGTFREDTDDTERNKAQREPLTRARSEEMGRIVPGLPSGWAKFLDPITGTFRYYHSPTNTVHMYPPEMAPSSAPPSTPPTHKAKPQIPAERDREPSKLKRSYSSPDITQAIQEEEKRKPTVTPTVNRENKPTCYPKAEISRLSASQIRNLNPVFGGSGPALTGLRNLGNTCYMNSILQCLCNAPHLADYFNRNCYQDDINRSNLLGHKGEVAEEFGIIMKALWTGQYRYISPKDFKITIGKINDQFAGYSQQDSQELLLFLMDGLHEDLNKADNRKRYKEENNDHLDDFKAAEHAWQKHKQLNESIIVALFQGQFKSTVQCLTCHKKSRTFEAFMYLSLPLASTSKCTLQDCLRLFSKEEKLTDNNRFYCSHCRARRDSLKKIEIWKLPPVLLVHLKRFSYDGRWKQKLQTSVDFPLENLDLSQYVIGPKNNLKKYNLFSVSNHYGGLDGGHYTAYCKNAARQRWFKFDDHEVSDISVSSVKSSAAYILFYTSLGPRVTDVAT
Outline: as §1

Measured: log2 ratio of Biotin-Ahx-Ub-VS probe labelling

Chain of USP54 (Q70EL1 whole entry): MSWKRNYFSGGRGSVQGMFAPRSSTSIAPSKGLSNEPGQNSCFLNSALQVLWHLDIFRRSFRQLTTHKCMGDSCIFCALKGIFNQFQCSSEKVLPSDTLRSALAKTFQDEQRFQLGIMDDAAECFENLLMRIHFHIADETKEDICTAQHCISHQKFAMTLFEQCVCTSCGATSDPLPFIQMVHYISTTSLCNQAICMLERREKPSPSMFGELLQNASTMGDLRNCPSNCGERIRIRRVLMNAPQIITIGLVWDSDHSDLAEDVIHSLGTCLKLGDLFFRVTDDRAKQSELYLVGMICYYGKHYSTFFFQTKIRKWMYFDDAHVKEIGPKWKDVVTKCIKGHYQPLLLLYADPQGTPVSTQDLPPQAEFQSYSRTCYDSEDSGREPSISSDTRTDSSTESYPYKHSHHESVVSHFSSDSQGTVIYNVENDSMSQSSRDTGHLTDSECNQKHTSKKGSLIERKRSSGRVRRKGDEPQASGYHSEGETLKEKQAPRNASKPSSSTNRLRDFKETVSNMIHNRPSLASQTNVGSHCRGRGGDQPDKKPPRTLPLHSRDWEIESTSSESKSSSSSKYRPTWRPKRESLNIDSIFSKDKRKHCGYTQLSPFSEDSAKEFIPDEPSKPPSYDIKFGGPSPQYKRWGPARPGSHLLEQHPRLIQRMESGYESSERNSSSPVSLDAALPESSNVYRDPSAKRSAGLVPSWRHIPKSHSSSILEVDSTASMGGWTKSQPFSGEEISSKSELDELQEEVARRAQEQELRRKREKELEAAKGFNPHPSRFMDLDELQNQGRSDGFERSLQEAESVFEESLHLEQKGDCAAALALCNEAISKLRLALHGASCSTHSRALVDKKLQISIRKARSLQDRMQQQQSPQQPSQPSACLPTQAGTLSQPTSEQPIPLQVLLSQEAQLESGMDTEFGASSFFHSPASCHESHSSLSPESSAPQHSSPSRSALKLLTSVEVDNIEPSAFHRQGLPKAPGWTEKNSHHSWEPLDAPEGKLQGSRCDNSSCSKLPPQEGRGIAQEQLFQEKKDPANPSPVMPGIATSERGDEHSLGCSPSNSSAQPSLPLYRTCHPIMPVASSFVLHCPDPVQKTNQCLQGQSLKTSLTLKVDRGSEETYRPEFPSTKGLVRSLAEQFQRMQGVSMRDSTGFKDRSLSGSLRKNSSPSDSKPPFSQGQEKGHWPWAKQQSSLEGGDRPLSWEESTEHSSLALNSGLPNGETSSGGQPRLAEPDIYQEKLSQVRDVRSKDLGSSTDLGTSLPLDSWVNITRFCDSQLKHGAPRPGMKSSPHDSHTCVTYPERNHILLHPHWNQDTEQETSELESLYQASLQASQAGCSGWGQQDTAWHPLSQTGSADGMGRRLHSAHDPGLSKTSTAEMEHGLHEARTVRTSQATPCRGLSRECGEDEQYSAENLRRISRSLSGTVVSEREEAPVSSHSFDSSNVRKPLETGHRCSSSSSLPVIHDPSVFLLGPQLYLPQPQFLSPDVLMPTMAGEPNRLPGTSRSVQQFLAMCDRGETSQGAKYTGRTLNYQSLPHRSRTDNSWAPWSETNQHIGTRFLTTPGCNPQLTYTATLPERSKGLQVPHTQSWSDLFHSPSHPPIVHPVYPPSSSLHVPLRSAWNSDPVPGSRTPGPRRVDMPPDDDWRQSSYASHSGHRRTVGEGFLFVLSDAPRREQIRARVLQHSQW
Chain of USP46 (P62068 whole entry): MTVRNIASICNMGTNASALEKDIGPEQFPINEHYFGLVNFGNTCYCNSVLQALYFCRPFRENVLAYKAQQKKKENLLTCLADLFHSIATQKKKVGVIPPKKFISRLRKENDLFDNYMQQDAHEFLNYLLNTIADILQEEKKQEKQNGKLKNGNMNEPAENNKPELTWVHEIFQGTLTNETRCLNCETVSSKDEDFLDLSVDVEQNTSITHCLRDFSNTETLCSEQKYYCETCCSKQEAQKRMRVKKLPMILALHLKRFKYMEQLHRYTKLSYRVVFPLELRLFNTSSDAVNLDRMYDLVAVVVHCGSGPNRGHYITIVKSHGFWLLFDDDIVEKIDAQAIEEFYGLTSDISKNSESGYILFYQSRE
Chain of USP7 (Q93009 whole entry, looked up): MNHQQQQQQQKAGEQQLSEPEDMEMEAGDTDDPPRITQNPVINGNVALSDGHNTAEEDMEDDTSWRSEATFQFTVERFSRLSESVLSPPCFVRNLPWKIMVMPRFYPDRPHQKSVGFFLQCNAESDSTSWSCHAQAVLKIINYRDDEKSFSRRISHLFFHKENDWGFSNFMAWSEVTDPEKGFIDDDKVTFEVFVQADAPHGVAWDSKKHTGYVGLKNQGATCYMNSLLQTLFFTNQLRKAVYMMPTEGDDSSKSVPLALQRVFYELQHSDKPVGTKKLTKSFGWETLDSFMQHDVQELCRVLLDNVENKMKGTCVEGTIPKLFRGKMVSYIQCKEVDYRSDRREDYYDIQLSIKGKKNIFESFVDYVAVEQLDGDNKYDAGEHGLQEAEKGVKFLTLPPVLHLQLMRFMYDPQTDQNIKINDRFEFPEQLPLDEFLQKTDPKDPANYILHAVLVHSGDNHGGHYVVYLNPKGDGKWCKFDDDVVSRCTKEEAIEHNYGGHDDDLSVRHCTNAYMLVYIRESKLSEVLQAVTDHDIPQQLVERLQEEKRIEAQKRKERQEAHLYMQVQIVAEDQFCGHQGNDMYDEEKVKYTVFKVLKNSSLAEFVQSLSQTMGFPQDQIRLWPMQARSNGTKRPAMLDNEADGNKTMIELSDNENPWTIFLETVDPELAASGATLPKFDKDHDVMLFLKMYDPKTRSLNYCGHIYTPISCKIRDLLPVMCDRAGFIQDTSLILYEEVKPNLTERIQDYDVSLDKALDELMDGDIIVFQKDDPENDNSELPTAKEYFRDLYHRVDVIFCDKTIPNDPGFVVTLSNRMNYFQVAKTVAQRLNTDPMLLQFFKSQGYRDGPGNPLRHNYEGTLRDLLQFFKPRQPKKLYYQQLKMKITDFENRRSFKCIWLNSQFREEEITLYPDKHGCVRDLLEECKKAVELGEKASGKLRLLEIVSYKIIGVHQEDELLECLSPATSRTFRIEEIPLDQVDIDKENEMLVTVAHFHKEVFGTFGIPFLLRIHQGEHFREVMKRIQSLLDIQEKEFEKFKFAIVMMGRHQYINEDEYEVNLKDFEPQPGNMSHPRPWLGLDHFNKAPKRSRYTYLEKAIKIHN

Cc1cc(Cl)ccc1NC(=O)CCl
inactive: [1] -0.0727 | [2] -0.0701 | [3] -0.176 | [4] -0.173 | [5] -0.0552 | [6] -0.075 | [7] -0.304 | [8] 0.0468
